Laboratory results taken from PubChem BioAssay (NCI).
This is part of a sample that, as a whole, favours compounds with a hit. Of some 83,000 tested, about 20% had one in any assay.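 A percent growth of 40 corresponds to 60% growth inhibition; 0 means no net growth; -100 means all cells died. Active threshold: below 10.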 Values without a mark were called inactive. Activity calls are given as the source filed them.

What was measured:
Test in all cases: NCI-60 one-dose screen, 48 h (100 = growth as untreated, 0 = no growth, -100 = all killed)
Conditions in all cases: 10 µM unless noted
[1] = system: SR leukemia
[2] = system: RPMI-8226 leukemia
[3] = system: OVCAR-8 ovarian
[4] = system: OVCAR-5 ovarian
[5] = system: OVCAR-4 ovarian
[6] = system: SK-OV-3 ovarian
[7] = system: IGROV1 ovarian
[8] = system: OVCAR-3 ovarian
[9] = system: HS 578T breast
[10] = system: NCI/ADR-RES ovarian
[11] = system: T-47D breast
[12] = system: BT-549 breast
[13] = system: MDA-MB-435 melanoma
[14] = system: SW-620 colon
[15] = system: MCF7 breast
[16] = system: HCT-116 colon
[17] = system: HCC-2998 colon
[18] = system: KM12 colon

NS(=O)(=O)c1ccc(CCN2C(=O)/C(=C\c3ccc(Cl)cc3)C=C2c2ccc(Oc3ccccc3)cc2)cc1
growth [1]: 45.9% | growth [2]: 60.4% | growth [3]: 71.4% | growth [4]: 76.7% | growth [5]: 87.5% | growth [6]: 93% | growth [7]: 78.8% | growth [8]: 81.3% | growth [9]: 98.8% | growth [10]: 78.3% | growth [11]: 66.7% | growth [12]: 92.2% | growth [13]: 78.8% | growth [14]: 83% | growth [15]: 39.3% | growth [16]: 65% | growth [17]: 89% | growth [18]: 62.4%

COc1cc(/C=C\c2cc(/C=C\c3ccc(O)c(OC)c3)n(C(=O)CNc3ccccc3OC)n2)ccc1O
growth [1]: 2.38% (active) | growth [2]: 80.1% | growth [3]: 84.6% | growth [4]: 102% | growth [5]: 84.2% | growth [6]: 83.8% | growth [7]: 90.5% | growth [8]: 59.7% | growth [9]: 49.8% | growth [10]: 54.4% | growth [11]: 91.8% | growth [12]: 66% | growth [13]: 6.34% (active) | growth [14]: 36.4% | growth [17]: 112% | growth [18]: 46.2%

COc1ccc(-n2c(-c3ccc(NC(=O)CCCl)cc3)nnc2-c2cc(OC)c(OC)c(OC)c2)cc1
growth [1]: 6.09% (active) | growth [2]: 31% | growth [3]: 49.2% | growth [4]: 79.7% | growth [5]: 54.1% | growth [6]: 45.2% | growth [7]: 42.4% | growth [8]: 4.58% (active) | growth [9]: 56% | growth [10]: 55.9% | growth [11]: 25.3% | growth [12]: 66.6% | growth [13]: 54.9% | growth [14]: 54.5% | growth [15]: 23.2% | growth [16]: 35.7% | growth [17]: 43.2% | growth [18]: 15.4%

O=C(c1ccccc1)[C@H]1[C@@H]2CCCN2[C@]2(C(=O)Nc3ccc(F)cc32)[C@]12C(=O)Nc1ccccc12
growth [1]: 85.2% | growth [2]: 71.2% | growth [3]: 88.8% | growth [4]: 91.7% | growth [5]: 81.6% | growth [6]: 83.8% | growth [7]: 81.3% | growth [8]: 83.7% | growth [9]: 96.1% | growth [10]: 96.7% | growth [11]: 65.6% | growth [12]: 91.6% | growth [13]: 92% | growth [14]: 97.8% | growth [15]: 82.5% | growth [16]: 76.5% | growth [17]: 101% | growth [18]: 94.1%

O=C1/C(=C/c2cccc3cnccc23)Cc2cc(F)ccc21
growth [1]: 84.6% | growth [2]: 85.9% | growth [3]: 96.1% | growth [4]: 108% | growth [5]: 77% | growth [6]: 76.9% | growth [7]: 85.9% | growth [8]: 109% | growth [9]: 109% | growth [10]: 90.7% | growth [11]: 42.7% | growth [12]: 89% | growth [13]: 101% | growth [14]: 101% | growth [15]: 58.9% | growth [16]: 80.7% | growth [17]: 106% | growth [18]: 92.1%

C=C1C(=O)O[C@H]2[C@H]1CC/C(COC(=O)CCCC(=O)OC/C1=C/CC[C@@]3(C)O[C@H]3[C@H]3OC(=O)C(=C)[C@@H]3CC1)=C\CC[C@@]1(C)O[C@@H]21
growth [1]: 0.324% (active) | growth [2]: -9.1% (active) | growth [3]: -9.93% (active) | growth [4]: 2.2% (active) | growth [5]: 49.2% | growth [6]: 74.5% | growth [7]: 13.4% | growth [8]: -46.6% (active) | growth [9]: 47.1% | growth [10]: 83.1% | growth [11]: 14.9% | growth [12]: -4.94% (active) | growth [13]: 4.28% (active) | growth [14]: -35.9% (active) | growth [15]: 8.68% (active) | growth [16]: -53% (active) | growth [17]: 64.9% | growth [18]: 26%

COc1ccc(/C=C/C(=O)/C=C(/C=C/c2ccc(OC)c(OC)c2OC)OB(F)F)c(OC)c1OC
growth [1]: 0.627% (active) | growth [2]: 2.74% (active) | growth [3]: 10% | growth [4]: 62.9% | growth [5]: 47.4% | growth [6]: 76.8% | growth [7]: 26.3% | growth [8]: 5.1% (active) | growth [9]: 23.6% | growth [10]: 32.5% | growth [11]: 50.4% | growth [12]: 31.4% | growth [13]: 0.716% (active) | growth [14]: 8% (active) | growth [17]: 59.2% | growth [18]: 22.8%

O=c1nc(N2CCOCC2)oc2c(-c3cccc4ccccc34)cccc12
growth [1]: 72.9% | growth [2]: 96.1% | growth [3]: 85.2% | growth [4]: 89.2% | growth [5]: 97.1% | growth [6]: 90% | growth [7]: 75.4% | growth [8]: 85.8% | growth [9]: 83.8% | growth [10]: 83.7% | growth [11]: 79.7% | growth [12]: 85.3% | growth [13]: 101% | growth [14]: 97.9% | growth [15]: 89.8% | growth [16]: 96.7% | growth [17]: 109% | growth [18]: 87.3%

C#C[C@@]1(O)[C@@H](CO)O[C@@H](n2cc(C(F)(F)F)c3c(N)ncnc32)[C@@H]1O
growth [1]: -6.19% (active) | growth [2]: -33.6% (active) | growth [3]: 2.43% (active) | growth [4]: 14.1% | growth [5]: 15.8% | growth [6]: -7.5% (active) | growth [7]: 2.75% (active) | growth [8]: -2.07% (active) | growth [9]: -15.6% (active) | growth [10]: 6.08% (active) | growth [11]: -19.3% (active) | growth [13]: 14.7% | growth [14]: 4.55% (active) | growth [15]: 1.74% (active) | growth [16]: 4.15% (active) | growth [17]: 3.76% (active) | growth [18]: 6.52% (active)

O=C(C[n+]1ccccc1Cl)c1ccc2c(c1)CCCC2
growth [1]: 59.8% | growth [2]: 90.3% | growth [3]: 102% | growth [4]: 102% | growth [5]: 83.6% | growth [6]: 99.7% | growth [7]: 107% | growth [8]: 93.6% | growth [9]: 111% | growth [10]: 109% | growth [11]: 79.6% | growth [13]: 92.1% | growth [14]: 82.8% | growth [15]: 95.8% | growth [16]: 80.3% | growth [17]: 103% | growth [18]: 82.2%

CC1=C2C(=C[C@@](C)(CO)[C@@H]2OC(=O)N(C)CCN(C)C(=O)OC(C)(C)C)C(=O)[C@](C)(O)C12CC2
growth [1]: 50.6% | growth [2]: 48% | growth [3]: 36.6% | growth [4]: 19.2% | growth [5]: 43.8% | growth [6]: 35.3% | growth [7]: 9.25% (active) | growth [8]: 3.63% (active) | growth [9]: 93.9% | growth [10]: 10.7% | growth [11]: 45.2% | growth [13]: 72.6% | growth [14]: 71.3% | growth [15]: 34.8% | growth [16]: 15.9% | growth [17]: 75.8% | growth [18]: 74%

Cc1ccc(-c2nc3c(N=Nc4ccc(S(N)(=O)=O)cc4)c(N)nn3c(N)c2C#N)cc1
growth [1]: 28.9% | growth [2]: -16.4% (active) | growth [3]: 44.1% | growth [4]: 78.7% | growth [5]: 52.2% | growth [6]: 63.8% | growth [7]: 37.4% | growth [8]: 23.6% | growth [9]: 39.4% | growth [10]: 99.9% | growth [11]: 34.1% | growth [13]: 52.3% | growth [14]: 16.5% | growth [15]: 28.3% | growth [16]: 13.7% | growth [17]: 52.4% | growth [18]: 29.2%

COc1ccc(C(=O)NC(=O)Nc2ccc3c(c2)NC(=O)/C3=C\c2[nH]c(C)c(C(=O)O)c2C)cc1
growth [1]: 34.3% | growth [2]: 83.2% | growth [3]: 39.9% | growth [4]: 121% | growth [5]: 93% | growth [6]: 118% | growth [7]: 75.4% | growth [8]: 52.7% | growth [9]: 46.8% | growth [10]: 99.1% | growth [11]: 45.3% | growth [13]: 85.2% | growth [14]: 52.6% | growth [15]: 75% | growth [16]: 48.1% | growth [17]: 97.7% | growth [18]: 17.8%

O=C1C(Cl)=C(Nc2cccc3cc4ccccc4nc23)C(=O)c2ccccc21
growth [1]: 45.1% | growth [2]: 48.7% | growth [3]: 32.6% | growth [4]: 53.8% | growth [5]: 55.4% | growth [6]: 44.3% | growth [7]: 37.2% | growth [8]: 64.4% | growth [9]: 95.2% | growth [10]: 42.8% | growth [11]: 37.9% | growth [13]: 59% | growth [14]: 31.1% | growth [15]: 20.1% | growth [16]: 17% | growth [17]: 50.7% | growth [18]: 52.3%

CSc1nc(N)nc2c1ncn2C
growth [1]: 91.7% | growth [2]: 96.4% | growth [3]: 106% | growth [4]: 100% | growth [5]: 103% | growth [6]: 90.4% | growth [7]: 106% | growth [8]: 100% | growth [9]: 106% | growth [10]: 98.8% | growth [11]: 90.3% | growth [13]: 102% | growth [14]: 101% | growth [15]: 96.7% | growth [16]: 92.1% | growth [17]: 99.8% | growth [18]: 95.6%

Cc1[nH]c2ccc(F)cc2c1CCNC(=O)C1CCN(C(=O)c2ccc(-c3ccccc3)cc2)CC1
growth [1]: 8.16% (active) | growth [2]: 44.5% | growth [3]: 56.3% | growth [4]: 90.1% | growth [5]: 44.7% | growth [6]: 63.8% | growth [7]: 67.1% | growth [8]: 63.8% | growth [9]: 72.7% | growth [10]: 49.6% | growth [11]: -32.2% (active) | growth [13]: 56.8% | growth [14]: 69.3% | growth [15]: 16.5% | growth [16]: 32.5% | growth [17]: 57% | growth [18]: 43.3%

CC(=O)CC/C=C(\C)[C@H](O)[C@H](C)C(=O)O[C@H]1C[C@H](C)C=C2C=C[C@@]3(C)O[C@@H](O)CC(=O)[C@]3(C)[C@H]21
growth [1]: 0.335% (active) | growth [2]: -18.5% (active) | growth [3]: -14.7% (active) | growth [4]: -10% (active) | growth [5]: -21.9% (active) | growth [6]: -25.5% (active) | growth [7]: -17.7% (active) | growth [8]: -46.4% (active) | growth [9]: -10.1% (active) | growth [10]: 0.0427% (active) | growth [11]: -26.6% (active) | growth [13]: -88.3% (active) | growth [14]: 1.02% (active) | growth [15]: -4.71% (active) | growth [16]: -20.3% (active) | growth [17]: -81.9% (active) | growth [18]: -10% (active)

COc1ccc(-c2nnc(NC(=O)CN3CCN(c4cc5c(cc4F)c(=O)c(C(=O)O)cn5C4CC4)CC3)s2)cc1OC
growth [1]: 102% | growth [2]: 102% | growth [3]: 98.4% | growth [4]: 106% | growth [5]: 104% | growth [6]: 98.6% | growth [7]: 104% | growth [8]: 106% | growth [9]: 91.5% | growth [10]: 103% | growth [11]: 101% | growth [13]: 103% | growth [14]: 105% | growth [15]: 106% | growth [16]: 103% | growth [17]: 99.6% | growth [18]: 98.2%
